{
  "source": "paper PMC5540273",
  "about": "(PLoS ONE, 2017);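 also: kd values determined as follow-up on hits from a single-replicate KINOMEscan panel screen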",
  "key": {"[1]": {"tested_on": "TYK2(JH2domain-pseudokinase)"}, "VEGFR2": {"tested_on": "T1, VEGFR2", "T1 construct": "gene KDR"}},
  "data": [
    {"compound": "O=C(NCCNc1ccnc(Nc2ccc(F)cc2)n1)Nc1ccc2c(c1)OCO2", "note": "[GSK1379882]", "values": [
      {"measurement": "Kd", "setting": "TXK", "value": "> 10", "unit": "µM"}
    ]},
    {"compound": "CN(C)c1cc(-c2ccc3c(N)n[nH]c3c2)nc(N)n1", "note": "[GSK2219329]", "values": [
      {"measurement": "Kd", "setting": "TXK", "value": "> 10", "unit": "µM"}
    ]},
    {"compound": "Nc1n[nH]c2ncc(-c3ccccc3)cc12", "note": "[SB-517081]", "values": [
      {"measurement": "Kd", "setting": "[1]", "value": 0.95, "unit": "µM"}
    ]},
    {"compound": "COc1cc(OC)cc(-c2cc3cnc(N)nc3nc2NC(=O)NC(C)(C)C)c1", "values": [
      {"measurement": "Kd", "setting": "TYRO3", "value": "> 10", "unit": "µM"}
    ]},
    {"compound": "COc1ccc(-c2coc3ccc(-c4nnc(SCc5cccc(C#N)c5)o4)cc23)cc1", "values": [
      {"measurement": "Kd", "setting": "ULK3", "value": "> 10", "unit": "µM"}
    ]},
    {"compound": "COc1cc2nccc(Nc3ccc(OCc4ccc(NC(C)=O)cc4)cc3)c2cc1OC.Cl", "note": "[GW440135]", "values": [
      {"measurement": "Kd", "setting": "VEGFR2", "value": 0.053, "unit": "µM"}
    ]},
    {"compound": "CN1C(=O)C(Nc2cc(Cl)c(O)c(Cl)c2)=C(c2ccc(Cl)cc2)C1=O", "note": "[SB-404321]", "values": [
      {"measurement": "Kd", "setting": "VRK2", "value": "> 10", "unit": "µM"}
    ]},
    {"compound": "OCCCNc1nccc(-c2c(-c3cccc(C(F)(F)F)c3)nn3cc(C(F)(F)F)ccc23)n1", "note": "[GW630813]", "values": [
      {"measurement": "Kd", "setting": "WNK4", "value": "> 10", "unit": "µM"}
    ]}
  ]
}
